# Measurements from PubChem BioAssay (EPA / NIEHS).
# Records with an inconclusive call do not appear. Active and inactive are the calls of the source. Rule for the calls, unless noted: active = hit-call score of the fitted dose curve at least 0.9, where 1 is the maximum; inconclusive = response in the unintended direction; inactive = score below 0.9.
# Key:
# [1] = CEETOX_H295R_ESTRONE: CeeTox H295R High-throughput Steroidogenesis Assay for Estrone (AID 2283441; active = hit-call score of the fitted dose curve at least 0.9, where 1 is the maximum; inactive = score below 0.9;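 for AC50: human adrenal H295R cells prestimulated with forskolin for two days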); settings: actives raise or lower the signal
# Method in brief: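 Estrone secreted into medium quantified by LC-MS/MS after dansyl chloride derivatization, following 48 h chemical exposure (0.1% DMSO final) of forskolin-prestimulated (10 uM, 48 h) H295R cells; gain or loss fitted against DMSO; MTT viability in same wells.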
# [2] = CEETOX_H295R_PROG: CeeTox H295R High-throughput Steroidogenesis Assay for Progesterone (PROG) (AID 2283442; active = hit-call score of the fitted dose curve at least 0.9, where 1 is the maximum; inactive = score below 0.9;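 for AC50: human H295R adrenal cells primed with 10 µM forskolin before dosing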); settings: actives raise or lower the signal
# Method in brief: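 H295R adrenal cells prestimulated 48 h with 10 uM forskolin, then exposed 48 h to test chemical in 0.1% DMSO. Progesterone in medium quantified by HPLC-MS/MS after MTBE extraction; viability checked by MTT in same wells.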
# [3] = ATG_XTT_Cytotoxicity: Cytotoxicity Assessment in the Attagene TRANS-FACTORIAL HepG2 Assay (AID 2283584);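 for AC50: XTT signal for cell number as viability in transfected HepG2 cells; cells exposed to compound for 24 h before reading; active means loss of viability signal versus DMSO baseline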
# Method in brief: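 HepG2 cells transiently transfected with GAL4-UAS multiple reporter units, dosed 24 h; cytotoxicity read by XTT as loss of signal versus DMSO baseline.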
# [4] = CEETOX_H295R_TESTO: CeeTox H295R High-throughput Steroidogenesis Assay for Testosterone (TESTO) (AID 2283457; active = hit-call score of the fitted dose curve at least 0.9, where 1 is the maximum; inactive = score below 0.9;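 for AC50: cells exposed to chemicals for 48 h before medium collection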); settings: actives raise or lower the signal
# Method in brief: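 H295R adrenal cells, passage ≤10, exposed to chemicals for 48 h. Testosterone in medium measured by MTBE extraction and HPLC-MS/MS against a 7-point standard curve. Bidirectional fit versus DMSO; MTT viability checked in the same wells.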
# [5] = TOX21_p53_BLA_p2_viability: Viability Assessment in the Tox21 HCT-116 p53 Agonism Beta-lactamase Assay, Phase 2 (AID 2283591);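 note: compound exposure lasted 16 h at 37 °C; actives lower the ATP signal meaning cytotoxicity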
# Method in brief: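 Cytotoxicity readout: CellTiter-Glo ATP luminescence, 30 min at room temperature, after the beta-lactamase read. Cells were HCT116 exposed 16 h at 37C to compounds pin-transferred at 217-fold dilution from DMSO stocks.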
# [6] = target: Cellular tumor antigen p53 (Homo sapiens) (UniProt P04637); test: TOX21_p53_BLA_p2_ratio: Tox21 HCT-116 p53 Agonism Beta-lactamase Assay, Ratio, Phase 2 (AID 2283592)
# Method in brief: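 First, HCT116 reporter cells settle for 5 h at 37C. Next, DMSO compound solutions are pinned in (217-fold dilution) and left 16 h. Finally, CCF4-AM substrate is loaded 2 h at room temperature and the 460/530 nm ratio read.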
# [7] = TOX21_p53_BLA_p3_viability: Viability Assessment in the Tox21 HCT-116 p53 Agonism Beta-lactamase Assay, Phase 3 (AID 2283593);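 note: cells exposed to compound for 16 h before reading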
# Method in brief: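 Cellular ATP was quantified by CellTiter-Glo luminescence, read after 30 min at room temperature. Beforehand, HCT116 cells (4000/well) received compound 5 h post-seeding, 217-fold diluted from DMSO, then incubated 16 h at 37C.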
# [8] = target: Cellular tumor antigen p53 (Homo sapiens) (UniProt P04637); test: TOX21_p53_BLA_p3_ratio: Tox21 HCT-116 p53 Agonism Beta-lactamase Assay, Ratio, Phase 3 (AID 2283596)
# Method in brief: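 Cells were seeded at 4000/well, rested 5 h at 37C, then dosed with DMSO compound solutions (217-fold dilution) for 16 h. CCF4-AM substrate was loaded for 2 h at room temperature, and the 460/530 nm emission ratio was fitted for gain of signal versus DMSO.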
# [9] = TOX21_p53_BLA_p4_viability: Viability Assessment in the Tox21 HCT-116 p53 Agonism Beta-lactamase Assay, Phase 4 (AID 2283597);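 note: hits lower the luminescence signal meaning cytotoxicity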
# Method in brief: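 4000 HCT116 cells per well; 5 h attachment; compounds from DMSO, 217-fold dilution; 16 h at 37C. Then CCF4-AM, 2 h RT, followed by CellTiter-Glo, 30 min RT, luminescence. Decrease = cytotoxicity.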
# [10] = target: Cellular tumor antigen p53 (Homo sapiens) (UniProt P04637); test: TOX21_p53_BLA_p5_ratio: Tox21 HCT-116 p53 Agonism Beta-lactamase Assay, Ratio, Phase 5 (AID 2283599)
# Method in brief: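 Beta-lactamase reporter ratio (blue 460 nm over green 530 nm, 405 nm excitation) after 2 h CCF4-AM loading, in HCT-116 cells exposed 16 h at 37 C to compounds pinned at 217-fold dilution. Increases relative to DMSO baseline scored.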
# Sequence of Cellular tumor antigen p53 (Homo sapiens) (P04637 whole entry, looked up): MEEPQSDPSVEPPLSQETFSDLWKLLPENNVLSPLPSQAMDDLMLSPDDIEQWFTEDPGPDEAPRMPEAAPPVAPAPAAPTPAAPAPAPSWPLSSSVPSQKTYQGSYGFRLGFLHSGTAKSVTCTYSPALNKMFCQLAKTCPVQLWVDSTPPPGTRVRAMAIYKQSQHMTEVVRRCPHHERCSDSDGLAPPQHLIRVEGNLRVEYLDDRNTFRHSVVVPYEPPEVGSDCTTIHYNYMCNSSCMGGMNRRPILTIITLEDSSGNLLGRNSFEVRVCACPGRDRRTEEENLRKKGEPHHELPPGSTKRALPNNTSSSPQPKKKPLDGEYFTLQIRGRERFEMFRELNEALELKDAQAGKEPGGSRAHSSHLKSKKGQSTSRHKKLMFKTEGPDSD
smiles,measurement,setting,value
CN1CN(C)CN(C)C1,outcome,[1],inactive
same,outcome,[2],inactive
same,outcome,[3],inactive
Cc1cc(C)c(O)c(C(C)(C)C)c1,outcome,[3],inactive
CC1CCCCC1,outcome,[1],inactive
same,outcome,[2],inactive
same,outcome,[4],inactive
same,outcome,[3],inactive
C[C@]12CC[C@H]3C(=CCc4cc(O)ccc43)[C@@H]1CCC2=O,AC50,[2],0.502 µM (active)
same,AC50,[4],4.29 µM (active)
same,outcome,[3],inactive
same,outcome,[5],inactive
same,outcome,[6],inactive
same,outcome,[7],inactive
same,outcome,[8],inactive
same,AC50,[9],15.8 µM (active)
same,outcome,[10],inactive
CCN(CC)c1ccc(N=Nc2ccccc2)cc1,outcome,[1],inactive
same,outcome,[2],inactive
same,outcome,[4],inactive
same,outcome,[3],inactive
CCOCOCC,outcome,[1],inactive
same,outcome,[2],inactive
same,outcome,[4],inactive
same,outcome,[3],inactive
CCCCCCCCCCCCCC[P+](CCCC)(CCCC)CCCC,AC50,[3],8.53 µM (active)
OCCC(O)CO (stereo unspecified),outcome,[2],inactive
N#Cc1ccccc1O,outcome,[2],inactive
same,outcome,[3],inactive
CC(C)C(=O)OCc1ccccc1,outcome,[3],inactive
N#CCCOCCC#N,outcome,[3],inactive
Cc1cnccn1,outcome,[3],inactive
CCCCCCCCCc1ccc(OCCO)cc1,outcome,[1],inactive
same,outcome,[2],inactive
same,outcome,[4],inactive
same,outcome,[3],inactive
CCCCC(CC)COC(=O)c1ccc(N(C)C)cc1 (stereo unspecified),outcome,[1],inactive
same,AC50,[2],6.01 µM (active)
same,outcome,[3],inactive
same,outcome,[5],inactive
same,outcome,[6],inactive
same,outcome,[7],inactive
same,outcome,[8],inactive
same,outcome,[9],inactive
same,outcome,[10],inactive
CCn1c2ccccc2c2ccccc21,outcome,[2],inactive
same,AC50,[4],50 µM (active)
same,outcome,[3],inactive
CCCCCCCC/C=C\CCCCCCCC(=O)OCC(O)CO (stereo unspecified),outcome,[3],inactive
CSc1ccc(O)cc1C,AC50,[1],26.7 µM (active)
same,outcome,[2],inactive
same,outcome,[4],inactive
same,outcome,[3],inactive
Oc1ccc2c(c1)CCC2,outcome,[1],inactive
same,outcome,[4],inactive
same,outcome,[3],inactive
Cc1cc(O)c(C(C)(C)C)cc1C(C)(C)C,outcome,[1],inactive
same,AC50,[2],2.64 µM (active)
same,outcome,[4],inactive
same,outcome,[3],inactive
same,AC50,[5],40.6 µM (active)
same,AC50,[6],70.8 µM (active)
same,AC50,[7],87 µM (active)
same,AC50,[8],87.3 µM (active)
same,AC50,[9],30.9 µM (active)
same,AC50,[10],57.2 µM (active)
